# CYP2C19 inhib: inhibitors of human CYP2C19; P33261; CYP2C19 Supersomes, luciferin-H EGE luminescence, 30 min; inhibition, % at 5 µM; 96,000 compounds, 21% hits;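 active = CYP2C19 inhibition above a set limit at 5 µM in the primary screen, cut at about 50% in these data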
# sEH act: activators of human soluble epoxide hydrolase; P34913; purified human sEH enzymatic activity, activator screen; activation, % at 2 µM; 91,000 compounds, 0.04% hits; AID 717; in the data active = activation above about 37%
# CYP2C19 act: cytochrome P450 2C19 (human) activation | recombinant CYP2C19, luciferin-H EGE luminescence; active compounds read high; 0 = fully inhibited enzyme, 1 = untreated enzyme | activation factor at 5 µM | 96,000 tested, under 10 active;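 active = activation factor of at least 2 at 5 µM in the primary screen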
# CYP2C9 act: increases human cytochrome P450 2C9 activity | P11712 | recombinant CYP2C9, luciferin-H conversion, luminescence; active compounds read high; factor 1 = untreated enzyme, 0 = blocked | activation factor at 5 µM | 96,000 compounds, 1.4% hits | AID 1024;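 active = activation factor of 2 or more for CYP2C9 at a 5 µM dose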
# Target sequence (P11712 whole entry, looked up): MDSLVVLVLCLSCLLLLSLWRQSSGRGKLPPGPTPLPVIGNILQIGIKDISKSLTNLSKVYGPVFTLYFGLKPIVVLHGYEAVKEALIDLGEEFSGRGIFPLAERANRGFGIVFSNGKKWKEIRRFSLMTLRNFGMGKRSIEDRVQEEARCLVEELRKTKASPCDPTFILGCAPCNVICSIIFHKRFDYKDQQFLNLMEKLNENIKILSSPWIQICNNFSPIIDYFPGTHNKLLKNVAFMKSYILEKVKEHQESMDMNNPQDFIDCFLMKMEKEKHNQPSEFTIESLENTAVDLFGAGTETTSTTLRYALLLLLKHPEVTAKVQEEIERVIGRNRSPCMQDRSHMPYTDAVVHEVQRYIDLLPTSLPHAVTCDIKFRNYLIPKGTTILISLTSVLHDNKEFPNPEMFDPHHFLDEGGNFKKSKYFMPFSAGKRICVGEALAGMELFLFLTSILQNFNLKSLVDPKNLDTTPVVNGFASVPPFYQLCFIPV
# CYP2C9 inh: human CYP2C9 inhibition; CYP2C9 Supersomes, luciferin-H conversion, luminescence; 96,000 compounds, 20% hits; P11712; AID 777; inhibition, % at 5 µM;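 active = blocking of liver enzyme CYP2C9 beyond about 50% at 5 µM, limit read from the data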
# sEH inh: inhibitors of human soluble epoxide hydrolase; P34913; recombinant human sEH enzymatic activity assay; inhibition, % at 2 µM; 91,000 compounds, 0.34% hits; in the data active = inhibition above about 80%
# Numbers stand for hits; n = inactive; x = no result shown. Compounds with a hit are over-represented: about 27% of the library has one in this group of screens.
SMILES,CYP2C19 inhib,sEH act,CYP2C19 act,CYP2C9 act,CYP2C9 inh,sEH inh
CC(C)CNS(=O)(=O)c1cc(C(=O)N2CCOCC2)c(Cl)cc1Cl,n,n,n,n,n,n
COCCN1Cc2cccc(C(=O)Nc3ccc(C)c(C)c3)c2C1=O,n,n,n,n,n,n
Cc1cc(N2CC34C=CC(O3)C(C(=O)O)C4C2=O)no1 (stereo not drawn),n,x,n,n,n,x
Cn1c(SCCC(=O)O)nnc1-c1ccncc1,x,n,x,x,x,n
CCn1c(SCC(=O)Nc2cc(C)on2)nnc1-c1ccc(S(=O)(=O)N2CCN(C)CC2)cc1,n,n,n,n,n,n
Cc1cnn(Cc2ccccc2)c1N,n,x,n,n,n,x
CCOC(=O)c1cccc(NC(=O)CS(=O)(=O)Cc2nc(-c3cccc(OC)c3)oc2C)c1,n,x,n,n,75.8,x
COc1ccc2[nH]c3c(=O)n(CCCCC(=O)N4CCCC4)c(=S)[nH]c3c2c1,n,n,n,n,59.9,n
CCOC(=O)Cn1c(S(=O)(=O)Cc2ccccc2)nc2ccccc21,n,n,n,n,n,n
CCCn1nnnc1NC(=O)c1cccs1,n,n,n,n,n,n
CCNC(=S)N(Cc1ccc2c(c1)OCO2)C1CC(=O)N(c2ccc(F)cc2)C1=O (stereo not drawn),94,n,n,n,71,n
CCC(C)(C(=O)NC1CCCCC1)N(C(=O)C1CCC(=O)N1)c1ccc(C)cc1 (stereo not drawn),n,x,n,n,n,x
O=C(COC(=O)c1cncc(Br)c1)NCC1CCCO1 (stereo not drawn),n,n,n,n,n,n
COc1cccc(-n2nc(C(=O)N3CC(C)CC(C)C3)c3ccccc3c2=O)c1 (stereo not drawn),n,n,n,n,58,n
CC(C)c1ccc(N2CCN(C(=O)c3ccccc3NC(=O)/C=C\C(=O)O)CC2)cc1,n,n,n,n,n,n
CCOC(=O)c1c(C)[nH]c(C(=O)C(C)OC(=O)c2oc3ccccc3c2COC)c1C (stereo not drawn),n,n,n,n,n,n
CCc1ccc(-n2c(O)cnc2Nc2nc(C)cc(C)n2)cc1,n,n,n,n,n,n
CCCCc1nc(NCCNC(=O)c2ccco2)c(C#N)c2c1CSC(C)(C)C2,68,n,n,n,93,n
CCCCCCC(=O)N/N=C/Cc1ccccc1,n,n,n,n,n,n
COc1ccc(CNC(=O)c2cc(-c3ccccc3OC)on2)cc1,n,n,n,2.7,n,n
COc1cccc(CNC(=O)C2CCCN(S(C)(=O)=O)C2)c1 (stereo not drawn),n,x,n,n,74.9,x
Cc1cc(N2CCOCC2)nc2ccccc12,x,n,x,x,x,n
O=C(CSc1ncnc2nc[nH]c12)N1CCN(c2ccccc2)CC1,n,n,n,n,n,n
Cc1ccc(C)c(OCC(=O)Nc2ccc3c(c2)OCO3)c1,n,x,n,n,n,x
CCn1c(=O)cc(SCC(=O)N2CCOCC2)c2ccccc21,n,n,n,2.1,n,n
SMILES,CYP2C19 inhib,sEH act,CYP2C19 act,CYP2C9 act,CYP2C9 inh,sEH inh
COC(=O)c1cccc(Oc2nc3c(c(=O)n(C)c(=O)n3C)n2C(C)C)c1,n,n,n,n,74.8,n
Cn1c(NC(=O)CCC2CCCCC2)cc(=O)n(C)c1=O,74,n,n,n,67,n
COc1cc(C(=O)NC(=S)Nc2cccc(-c3cc4ccccc4oc3=O)c2)cc(OC)c1OC,n,n,n,n,68,n
CC(Sc1nc(N(C)C)nc(N2CCOCC2)n1)C(=O)Nc1ccccc1 (stereo not drawn),93.2,n,n,n,92.4,n
COc1ccc(C2CC(c3ccccc3)n3nc(NC(=O)c4cccs4)nc3N2)cc1 (stereo not drawn),n,n,n,n,53.4,n
C=C(C)Cn1c(CCNC(=O)CCC)nc2ccccc21,n,x,n,n,n,x
COc1cccc(OC)c1C(=O)Nc1ccc2c(c1)OCCO2,n,n,n,n,n,n
Cc1ccccc1C(=O)N1CCN(c2ccccn2)CC1,x,n,x,x,x,n
O=C(CSc1nnc(-c2ccc(Cl)cc2)n1Cc1ccco1)Nc1ccc2c(c1)OCCO2,n,x,n,n,n,x
CCOC(=O)C1CCCN(C(=O)c2cc3nc(-c4cccc(OC)c4)cc(C(F)(F)F)n3n2)C1 (stereo not drawn),86,x,n,n,84,x
COc1cccc(C2CC(c3cccs3)=NN2C(=O)CSC2=NN3CCCC(=O)N=C3S2)c1OC (stereo not drawn),76,x,n,n,83,x
CCOc1cc(C(=S)N2CCOCC2)ccc1OS(=O)(=O)c1ccc(NC(C)=O)cc1,71.2,n,n,n,61.2,n
O=C(CCCOc1ccccc1)Nc1ccncc1,99,x,n,n,97,x
O=C(c1ccc(CS(=O)(=O)c2c(Cl)cccc2Cl)o1)N1CCN(c2ccccn2)CC1,92.8,n,n,n,n,n
CCOC(=O)CC(=O)CSc1nc(-c2ccc3c(c2)OCO3)cc(C(F)(F)F)c1C#N,n,n,n,n,53,n
CCOC(=O)c1sc(=S)n(Cc2ccccc2)c1N,n,n,n,n,79,n
COC(=O)c1cc(NS(=O)(=O)c2ccc3c(c2)CCC(=O)N3)cc(C(=O)OC)c1,68,n,n,n,57,n
O=C(c1ccc(Cn2cc([N+](=O)[O-])cn2)o1)N1N=C(C(F)F)CC1(O)C(F)F (stereo not drawn),n,n,n,n,62,n
CCN(CC(=O)NCc1ccc(F)cc1)Cc1nc2cc(Cl)ccc2c(=O)[nH]1,n,n,n,n,60,n
CCOc1ccc(N(CC(=O)OC)S(=O)(=O)c2ccc3c(c2)n(C)c(=O)c(=O)n3C)cc1,n,n,n,n,56,n
Clc1ccc(Br)cc1-c1nc(-c2cccnc2)no1,x,n,x,x,x,n
COC(=O)c1ccc(CC(=O)c2ccc(O)cc2O)o1,n,n,n,n,52,n
COc1ccc(S(=O)(=O)NCCN2CCOCC2)c2ccccc12,92,n,n,n,n,n
CCOc1ccccc1NC(=O)C1CCN(S(=O)(=O)c2ccc(OC)c(OC)c2)CC1,n,x,n,n,n,x
CCCc1cc(C(=O)Nc2sc(C)c(C)c2C(=O)OCC)no1,n,x,n,n,n,x
CCC1(C)Cc2ccccc2-c2nc(-c3ccccc3)oc(=O)c21 (stereo not drawn),n,n,n,n,n,n
COc1cc(Cl)c(S(=O)(=O)NCc2ccccn2)cc1Cl,81.2,n,n,n,n,n
O=C(Nc1nc2c(s1)COc1ccccc1-2)c1cccs1,n,n,n,n,62.8,n
CNC(=O)C1C(=S)NC(N)=C(C#N)C1c1ccccc1 (stereo not drawn),n,n,n,n,n,n
CCOC(=O)Cn1cc(C(=O)OC)c2ccccc21,54.0,n,n,n,n,n
